Test results as given in PubChem BioAssay (NCATS).
Results filed as inconclusive are left out. Values without a mark were called inactive. Calls of active or inactive are those of the source. Calls come from the whole dose curve; as a rule, active = well fitted inhibition curve with a large enough effect; inconclusive = small, poorly fitted or top-dose-only effect; inactive = no such curve, though single readings can be large or run the other way.

molecular target: Muscarinic acetylcholine receptor M1 (Rattus norvegicus) (UniProt P08482); test: qHTS Assay for Antagonists of Acetylcholine Muscarinic M1 Receptor: Measurement of IP-One Response (AID 944); settings: CHO-M1 cells, IP-One HTRF, antagonist mode; series mostly up to 46.1 µM; activity change, negative = inhibition: at the top concentration; note: nearly all actives have a fitted effect of over 75% in size
Method in brief: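 M1-CHO (rat), 2000 cells/well, overnight recovery; cpd 10 min; carbachol EC80 (200 nM), 30 min, HEPES buffer + 50 mM LiCl pH 7.4; IP-One HTRF, Ex 337, Em 620/665 nm.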
Potency is the fitted concentration of half-maximal effect.

Muscarinic acetylcholine receptor M1 (Rattus norvegicus), sequence (P08482 whole entry, looked up): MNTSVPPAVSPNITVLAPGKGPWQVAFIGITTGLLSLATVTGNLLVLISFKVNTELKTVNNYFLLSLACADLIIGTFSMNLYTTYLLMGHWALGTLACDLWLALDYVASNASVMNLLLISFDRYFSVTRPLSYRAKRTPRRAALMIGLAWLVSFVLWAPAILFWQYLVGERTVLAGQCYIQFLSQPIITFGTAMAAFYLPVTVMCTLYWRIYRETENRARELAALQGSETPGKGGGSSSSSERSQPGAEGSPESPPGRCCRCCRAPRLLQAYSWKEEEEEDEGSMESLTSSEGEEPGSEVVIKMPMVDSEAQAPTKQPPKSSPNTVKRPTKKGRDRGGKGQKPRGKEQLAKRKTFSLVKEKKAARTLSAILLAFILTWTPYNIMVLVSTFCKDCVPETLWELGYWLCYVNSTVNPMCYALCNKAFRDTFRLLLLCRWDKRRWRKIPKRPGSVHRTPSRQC

SMILES | Potency | activity change, negative = inhibition [%]
CCCN(CCC)[C@H]1CCc2c(F)ccc(O)c2C1 | 8.91 µM (active) | –
O=P(O)(O)C(Cl)(Cl)P(=O)(O)O | – | -29
OCc1cnc[nH]1 | – | -14.9
C[N+](C)(C)CC#CCOC(=O)Nc1cccc(Cl)c1 | – | -28.4
Clc1cc(I)cc(Cl)c1NC1=NCCN1 | – | -39.8
Cc1sc2ccccc2c1CC1=NCCN1 | – | -28.4
CNC(=O)OCC[N+](C)(C)C | – | 41.9
Cc1[nH]c2ccc(O)cc2c1CCN | – | -38.1
N#CCCN | – | -21.2
COc1ccc2[nH]c3c(c2c1)CCNC3 | – | -43.8
NC(=O)c1cc(N2CC2)c([N+](=O)[O-])cc1[N+](=O)[O-] | – | -40.4
O=[N+]([O-])c1cc(O)c(O)c([N+](=O)[O-])c1 | – | 2.7
CCCN(CCC)C1Cc2cc(OC)c(OC)cc2C1 | 2.51 µM (active) | –
C[N+](C)(C)CC#CCN1CCCC1=O | – | 61.6
C[C@@H]1O[C@H](C[N+](C)(C)C)CS1 | – | 52.2
COc1ccc2[nH]cc(CCN)c2c1 | – | -27
Cc1c2ccncc2c(C)c2c1[nH]c1ccccc12 | 25.1 µM (active) | –
O=C1C=CC(=O)C=C1 | – | -27.4
O=S1(=O)N(CCN2CC=C(c3c[nH]c4cc(F)ccc34)CC2)c2cccc3c2N1CCC3 | 14.1 µM (active) | –
